HT1080-NT tox – kills 2HG-producing HT-1080-NT fibrosarcoma cells | HT-1080-NT fibrosarcoma viability, CellTiter-Glo ATP luminescence, 48 h | Potency, µM (titrated, usually from 46.1 µM), without a hit: at the highest dose activity, negative = less viability, most hits filed as cytotoxic | 360,000 tested, 1.6% active | AID 686970;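 also: NT is the 2HG producing partner of a matched IDH1 knockdown line; 0% = DMSO-treated cells and -100% = media-only wells without cells; nearly all actives have a fitted effect of over 55% in size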
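750 cells/well, RPMI + 5% FBS; 2 h settle, compound pin-transfer, 48 h at 37 degrees C. CellTiter-Glo 10 min RT, luminescence. Normalized to DMSO and media-only wells.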
HT1080 IDH1KD tx – HT-1080 IDH1 knockdown cell toxicity (counter line); 360,000 tested, 2% active; Potency, µM (series often up to 46.1 µM), without a hit: top-dose activity, negative = toxicity, hits mostly cytotoxic; HT-1080 IDH1 knockdown viability, ATP luminescence, 48 h;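 also: 0% = DMSO wells and -100% = cell-free medium wells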
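HT-1080-IDH1KD cells (IDH1 knocked down), 750/well in RPMI with 5% FBS, treated with compound 48 h at 37 degrees C. Viability by CellTiter-Glo luminescence, normalised to DMSO and no-cell wells; concentration-response curves classed.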
KB-V1 MDR tox – KB-V1 MDR subline cytotoxicity | KB-V1 MDR cells viability, CellTiter-Glo, 72 h | Potency, µM (titrated, usually from 46.1 µM), usual class: cytotoxic | 400,000 tested, 3.4% active | AID 1347076; also: nearly all actives have a fitted effect of over 60% in size
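Following 72 h at 37 degrees C with compound, KB-V1 cell viability was read by CellTiter-Glo luminescence, medium being phenol-red-free DMEM plus 10% FBS; concentration-response parameters came from normalized, curve-fitted qHTS data.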
KB-3-1 tox – KB-3-1 parental cell cytotoxicity; 400,000 tested, 1.4% active; Potency, µM (doses to about 46.1 µM), actives largely listed as cytotoxic; KB-3-1 viability, CellTiter-Glo ATP luminescence, 72 h; also: nearly all actives have a fitted effect of over 60% in size
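Screening of KB-3-1 cells (DMEM, 10% FBS, phenol-red free) ran from lowest to highest compound concentration; after 72 h at 37 °C viability was read luminescently and curves fitted.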
Starred values were filed as active, the others as inactive; i = inactive; ? = inconclusive; nt = no result shown; [ ] = dose if it differs, or a comment. A selection: hits, their analogues and other compounds. The true share with any hit is near 5.7%. Calls follow the shape of the dose curve; as a rule, active = well fitted curve in the direction sought with a large enough effect; inconclusive = small, poorly fitted or top-dose-only effect, or another doubt; inactive = no such curve, though single readings can be large; an effect the other way counts as inactive or inconclusive. Unless noted, % is scaled to controls: 0 for no effect and ±100 for the full control effect; potency is read from the fitted curve at half-maximal effect.

SMILES	HT1080-NT tox	HT1080 IDH1KD tx	KB-V1 MDR tox	KB-3-1 tox
O=C(CN(C1CCCCC1)S(=O)(=O)c1ccc(F)cc1)NCc1ccncc1	3.0%	14.9%	8.2µM*	i
Cc1cc(=O)n2nc(N(C)CC(=O)NCc3cccc(Br)c3)sc2n1	nt	nt	i	i
O=C(NCCOc1ccccc1)c1n[nH]c(=O)c2ccccc12	-0.4%	?	23.1µM*	i
COC(=O)c1sccc1NC(=O)CSc1ccc(Cl)cc1	20.2%	8.4%	23.1µM*	i
CC[n+]1c(/C=C/N(C)c2ccccc2)oc2ccc(F)cc21	?	?	i	5.8µM*
CCNC(=O)C1CCN(S(=O)(=O)c2ccc3c(c2)CCCN3C(C)=O)CC1	nt	nt	i	i
COc1cc(C(CC(=O)Nc2ccc(Br)cn2)N2Cc3ccccc3C2=O)cc(OC)c1OC (stereo not drawn)	nt	nt	i	i
Cc1ccc(S(=O)(=O)Oc2ccccc2)cc1	2.3%	3.0%	i	i
CCc1ccc(NC(=O)c2sc(-n3nc(C)c(CCC(C)C)c3C)nc2C)cc1	nt	nt	i	?
O=C(CSc1nc2c([nH]c3ccccc32)c(=O)n1-c1ccc(F)cc1)NCC1CCCO1 (stereo not drawn)	nt	nt	i	i
CCCNS(=O)(=O)c1ccc(CCC(=O)N2CCN(c3ccc(F)cc3)CC2)cc1	1.7%	1.3%	9.2µM*	?
COC(=O)c1sccc1NC(=O)c1cc(-c2ccc(C)cc2)nc2ccccc12	9.2%	15.5%	i	i
c1cnc2c(SCc3ccc(-c4nnco4)cc3)cccc2c1	-12.9%	-16.7%	14.6µM*	i
COc1ccccc1NC(=S)N1CCN(Cc2ccccc2)CC1	21.2%	10.6%	14.6µM*	?
Cc1ccc(C)c(Nc2nnc(-c3ccc(C)c(S(=O)(=O)N4CCN(C)CC4)c3)c3ccccc23)c1	nt	nt	i	i
Cc1cc(/C=C(\C#N)C(=O)NCC2CCCO2)c(C)n1-c1ccc(Cl)cc1 (stereo not drawn)	-11.2%	?	4.11µM*	i
CN=c1sc(C(=O)Nc2ccccc2)c(C)n1C	-0.9%	1.7%	i	i
CCN(CC)C(=O)c1ccc(-c2nnc(Nc3ccc(O)cc3)c3ccccc23)cc1	11.1%	9.7%	i	i
CC(C)(C)C(=O)N1CCN(c2ncnc3scc(-c4ccccc4)c23)CC1	-22.6%	?	14.6µM*	?
Cc1c(C(=O)Nc2cccc([N+](=O)[O-])c2)csc1-c1ccccc1	-12.4%	-16.8%	8.2µM*	i
Cc1ccc2onc(CC(=O)N(C)c3ccccc3)c2c1	nt	nt	i	i
C=CCC[C@H](Cc1ccc(F)cc1)C(=O)OC[C@@H]1CCCN1C(=O)[C@@H](CC=C)CC(=O)NCCO	6.6%	-5.0%	i	i
CCC(CC)C(=O)N(C)c1c(C)nc2c(OCCOc3ccccc3)cccn12	-5.3%	6.8%	?	i
Cc1cc(C)c(NC(=O)Cn2c(=O)n(-c3cccc(C(F)(F)F)c3)c(=O)c3c(C)c(C)sc32)c(C)c1	nt	nt	i	?
CCCCCn1c(CNC(=O)c2cccs2)nc2ccccc21	12.6µM*	8.4%[9.24 µM]	i	i
SMILES	HT1080-NT tox	HT1080 IDH1KD tx	KB-V1 MDR tox	KB-3-1 tox
S=C(NCCc1ccccc1)N1CCN(Cc2ccc(Cl)c(Cl)c2)CC1	-17.5%	-4.1%	i	?
O=C(Nc1nnc(-c2ccncc2)s1)Nc1ccc(Cl)cc1F	nt	nt	i	i
Cc1ccc(C)c2c1cc(C)c1nnc(SCC(=O)N3CCCc4ccccc43)n12	-0.1%	-5.1%	9.2µM*	?
OC(CN1CCN(c2ccccc2Cl)CC1)c1ccccc1 (stereo not drawn)	16.4µM*	?	i	?
CCOCCn1ccc2c(OCC(=O)NCc3ccc(F)cc3)cccc2c1=O	nt	nt	i	i
CCOc1ccccc1C1CC(=O)Nc2c1c(=O)n(C)c1ncnn21 (stereo not drawn)	nt	nt	i	i
CCC(=O)OCOc1ccc(/C=C2/CCC(CN(C)C)C2=O)cc1 (stereo not drawn)	?	16.4µM*	?	?
CCOc1ccccc1NS(=O)(=O)c1cc(-c2cnc(C3CC3)o2)ccc1C	nt	nt	i	?
O=C(Nc1ccccc1F)c1nc(SCc2ccccc2F)ncc1Cl	nt	nt	i	i
COc1ccc(C(CNC(=O)COc2ccccc2C)N2CCOCC2)cc1 (stereo not drawn)	1.0%	11.6%	18.4µM*	i
Cc1nc([N+](=O)[O-])cn1CC(=O)c1ccc2c(c1)OCCCO2	nt	nt	i	i
N#Cc1cccc(NC(=O)C2CCN(S(=O)(=O)c3ccc4[nH]c(=O)ccc4c3)CC2)c1	nt	nt	i	i
O=C(Nc1cccc(-c2nc3ccccc3[nH]2)c1)c1ccco1	8.1%	0.7%	?	i
CCOc1ccc(CCNC(=O)C2CCN(S(=O)(=O)N3CCC(C)CC3)CC2)cc1OCC	0.4%	0.4%	2.59µM*	i
O=c1oc2ccccc2cc1-c1csc(Nc2nc3c(F)cccc3s2)n1	-9.8%	?	?	16.4µM*
Cc1ccc(CSc2c(C)cnc3c2c(=O)n(C)c(=O)n3C)cc1	nt	nt	?	i
CCCCNc1ccc(/C=C2\C=Cc3ccccc32)cc1	nt	nt	i	?
N#Cc1c(NC(=O)c2cc(C3CC3)on2)sc2c1CCC2	?	?	i	13µM*
COc1cc(OC)cc(C(=O)Nc2ccc3nc(N4CCC(C)CC4)cc(C)c3c2)c1	nt	nt	i	i
CCN(CC)C(=O)CSc1nnc2nnc3cc(OC)ccc3n12	13µM*	?	?	?
Cc1ccc(Sc2ccc([N+](=O)[O-])cc2[N+](=O)[O-])nc1	16.4µM*	23.1µM*	i	?
COc1ccc(C2c3c(ncn(Cc4ccco4)c3=N)Oc3ccc4ccccc4c32)cc1 (stereo not drawn)	20.6µM*	?	?	?
CC[N+]1(CC(=O)c2ccc(Br)cc2)CCCCC1	nt	nt	i	i
c1ccc(Nc2cc(-c3ccccc3)nc3ncnn23)cc1	-0.1%	?	14.6µM*	i
CC(=O)Nc1cc(-c2ccc(C(=O)NC3CC3)cc2)cn2c(-c3cccc(C(F)(F)F)c3)cnc12	?	16.4µM*	i	?
SMILES	HT1080-NT tox	HT1080 IDH1KD tx	KB-V1 MDR tox	KB-3-1 tox
O=C(C1=C[C@@H](c2ccccc2)C[C@@H](OCc2ccc(CO)cc2)O1)N1CCN(Cc2ccc3c(c2)OCO3)CC1	?	16.4µM*	?	10.3µM*
COc1ccccc1C(=O)Nc1ccc(N2CCCCC2)cc1	-15.6%	-20.9%	20.6µM*	i
Cc1[nH]c2ccccc2c1C(=O)C(=O)N1CC(C)OC(C)C1 (stereo not drawn)	8.8%	2.1%	i	i
Cc1nc(NC2=NCN(CCCN3CCOCC3)CN2)nc2c(C)cccc12	-5.3%	-13.0%	i	8.2µM*
O=c1[nH]c2ccc(Cl)cc2c(O)c1-c1ccccc1	21.8%	21.4%	i	i
CC(C)(C)S(=O)N1Cc2cc(C(=O)NCC(F)(F)F)nc(-c3cccc(-c4cccc(F)c4)c3)c2[C@@H]1CCO (stereo partly drawn)	?	20.6µM*	?	?

Assay outcomes: PubChem BioAssay, National Center for Advancing Translational Sciences (NCATS)
